HPGD inh: qHTS Assay for Inhibitors of HPGD (15-Hydroxyprostaglandin Dehydrogenase) | 15-hydroxyprostaglandin dehydrogenase [NAD(+)] (Homo sapiens), P15428 | purified HPGD, NADH fluorescence kinetic, PGE2 substrate | Potency, µM, inactives show at the highest dose activity change, negative = inhibition, most hits filed as inhibitors | actives 4.3% (n = 150,000); also: potency is read from the fitted curve at half-maximal effect
Target sequence (P15428 whole entry, looked up): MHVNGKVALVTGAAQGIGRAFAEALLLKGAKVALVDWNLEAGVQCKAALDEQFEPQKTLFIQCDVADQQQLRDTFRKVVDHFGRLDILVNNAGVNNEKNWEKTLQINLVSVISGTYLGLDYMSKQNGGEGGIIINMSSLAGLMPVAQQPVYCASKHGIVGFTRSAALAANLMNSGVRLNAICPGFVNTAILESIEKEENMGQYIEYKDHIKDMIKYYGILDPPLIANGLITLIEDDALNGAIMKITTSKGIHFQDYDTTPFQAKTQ
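NADH formation kinetics: reaction with 30 uM PGE2 and 1 mM NAD+ (final), 20 nM enzyme, Tris-HCl pH 8 with Tween 20, after 15 min compound preincubation at room temperature. Fluorescence change, last versus first of five reads.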
ALDH1A1 block: qHTS Assay for Inhibitors of Aldehyde Dehydrogenase 1 (ALDH1A1). actives 7.3% (n = 220,000). Potency, µM (highest dose often 75.3 µM), inactives show top-dose activity, negative = inhibition, usual class: inhibitors. Aldehyde dehydrogenase 1A1 (Homo sapiens), P00352. Purified ALDH1A1, NADH fluorescence, propionaldehyde substrate;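 also: potency is read from the fitted curve at half-maximal effect; plate controls were no enzyme wells and a reference inhibitor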
IMPase inh: qHTS Assay for Identifying the Cell-Membrane Permeable IMPase Inhibitors. Inositol monophosphatase 1 (Rattus norvegicus), P97697. CHO-M1 cells, IP1 accumulation, HTRF TR-FRET ratio. inhibition (IP1 accumulation), % at 46.1 µM. 120,000 tested, under 10 active. AID 901, 2007; active = well fitted curve in the direction sought with a large enough effect in the signal ratio, not every such curve was filed as active; inconclusive = small, poorly fitted or top-dose-only effect, or a change in a side signal; inactive = no such curve, though single readings can be large or run the other way; the % refers to the signal ratio;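 also: cells stimulated with carbachol in lithium chloride buffer; plate controls were DMSO basal wells for no effect and reference inhibitor wells for full effect; higher means more IMPase inhibition seen as more IP1 and lower FRET ratio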
Target sequence (P97697 whole entry, looked up): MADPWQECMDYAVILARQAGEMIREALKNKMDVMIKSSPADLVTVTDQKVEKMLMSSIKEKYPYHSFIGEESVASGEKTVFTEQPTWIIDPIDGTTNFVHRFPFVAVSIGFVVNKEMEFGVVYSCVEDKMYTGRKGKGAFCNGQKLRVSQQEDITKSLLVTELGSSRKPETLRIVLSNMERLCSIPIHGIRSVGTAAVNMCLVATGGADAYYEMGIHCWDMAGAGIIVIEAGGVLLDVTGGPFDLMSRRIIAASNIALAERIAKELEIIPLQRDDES
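Elevated IP1 in lysates lowers TR-FRET signal (665/620 ratio and 620 channel reported). Cells were CHO-M1, given carbachol (50 uM as added) plus 50mM LiCl, pH 7.4, 30 min, 37C; compounds titrated up to 46 uM; AC50 by Hill equation.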
* marks the source's active call; other numbers are inactive results; u = inconclusive; x = no result shown; ! = not confirmed by another sample; [ ] = dose if it differs, or a comment. Hits are enriched below; roughly 9% of the tested compounds scored in any of these assays. Unless noted, calls follow the shape of the dose curve; as a rule, active = well fitted inhibition curve with a large enough effect (not every such curve was filed as active); inconclusive = small, poorly fitted or top-dose-only effect, or another doubt; inactive = no such curve, though single readings can be large or run the other way. Unless noted, % is scaled to controls: 0 for no effect and ±100 for the full control effect.

SMILES | HPGD inh | ALDH1A1 block | IMPase inh
CC(=O)[C@H]1CC[C@H]2[C@@H]3CCC4=CC(=O)CC[C@]4(C)[C@H]3CC[C@]12C | -0.5% | 11.2µM*! | 12.1
O=c1cccc2n1CC1CC2CN(CCO)C1 (stereo not given) | -8.0% | 2.0% | -4.2
C[N+]1(C)CCc2cc3c(cc2C1C1OC(=O)c2c1ccc1c2OCO1)OCO3 (stereo not given) | -11.2% | -5.4% | x
O=C(CC[N+](=O)[O-])OCC1OC(O)C(OC(=O)CC[N+](=O)[O-])[C@@H](OC(=O)CC[N+](=O)[O-])C1OC(=O)CC[N+](=O)[O-] (stereo not given in full) | -9.9% | 0.7% | x
COc1cc(/C=C/[N+](=O)[O-])ccc1O | -24.3% | u | x
CC(C)c1c(CN(C)[C@@H](C)Cc2ccccc2)n(C)n(-c2ccccc2)c1=O | 1.0% | -0.2%[20.9 µM] | u
COC(=O)C12CC3=CC(CC3=O)Cc3ccccc3[C@@H]1CNC2=O (stereo not given in full) | -2.4% | -3.6% | x
CCOP(=O)(OCC)C(NC(=O)c1ccccc1)=C(Cl)Cl | 1.9% | 0.4% | 11.6
CCOC(=O)C/C(C)=N/NC(=O)COc1ccccc1C | x | u | -1.9
O=C1NC(=O)N(Cc2ccco2)C(=O)/C1=C\c1cccn1CCOc1ccc(Cl)cc1 | -21.8% | -3.5% | 9.2
CCCCn1c(O)c(C(CC)=Nc2ccc(OCC)cc2)c(=O)[nH]c1=O | -14.7% | 1.8% | 2.4
CCOC(=O)C(O)(c1ccc(NC(=S)NC(=O)c2ccc(Cl)cc2Cl)c(C)c1)C(F)(F)F (stereo not given) | -23.1% | 17.8µM* | x
CC(C)(OOC(C)(C)c1ccccc1)c1ccccc1 | -10.2% | 7.2% | x
OC[C@@H]1CCCN2CCCC[C@@H]12 | -3.6% | 2.2% | -2.8
COc1cc(C(c2c(C)[nH]n(-c3ccccc3)c2=O)c2c(C)[nH]n(-c3ccccc3)c2=O)cc(OC)c1OC | -7.7% | 10.1% | 2.8
Cc1cc[c]([Sb]2[O]C([C@H](O)[C@H](O)C(=O)O)[C@@H](CO)[O]2)cc1 (stereo not given in full) | 1.0% | 2.8%[13.5 µM] | x
CC[C@H](CO)NC(=O)[C@@H]1C=C2c3cccc4[nH]cc(c34)C[C@@H]2N(C)C1 | x | x | 0.0
S=c1[nH]c2cc(Br)cnc2[nH]1 | x | 3.16µM* | x
COc1ccc(/C=C/C(=O)N2CC3C[C@@H](C2)Cn2c3cccc2=O)cc1OC | u | -9.2% | x
C=C(CC1(CNP(=O)(c2ccccc2)c2ccccc2)CC1)c1ccccc1 | -2.4% | -2.2% | x
O=C1NC(=S)NC(=O)C1=Cc1cccn1-c1ccc(O)cc1 | x | 20µM* | x
COCCN1C(=O)NC(=O)/C(=C\c2ccc(F)cc2)C1=O | x | 10.1% | x
N/C(=N\[N+](=O)[O-])N/N=C/c1ccc(O)cc1 | -17.8% | 11.9% | -9.5
O=C(NCc1ccc(C(=O)N2CCC3(CC2)OCCO3)cc1)c1ccc2c(c1)OCO2 | -18.3% | 7.6% | 3.1
O=C(c1ccc(CNS(=O)(=O)c2ccccc2)cc1)N1CCC2(CC1)OCCO2 | u | 8.91µM* | -0.2
SMILES | HPGD inh | ALDH1A1 block | IMPase inh
CCN1CCN(S(=O)(=O)c2cnc(Cl)c(Br)c2)CC1 | 5.7% | 1.26µM* | -1.0
CC(C)C[C@H]1C(=O)N2CCC[C@@H]2[C@]2(O)O[C@](NC(=O)[C@@H]3C=C4c5cccc6[nH]c(Br)c(c56)C[C@H]4N(C)C3)(C(C)C)C(=O)N12 | -9.8% | -0.5% | -5.5
Cc1cc(=O)oc2c1c(C)nn2-c1nn[nH]n1 | -1.0% | u | 19.6
C[C@H](c1ccccc1)N1CCN([C@@H](C)c2ccccc2)CC1 | -3.0% | -2.9%[13.5 µM] | x
CCC(=Nc1ccc(OC)cc1OC)c1c(O)n(C)c(=O)n(C)c1=O | 35.5µM* | u | 6.1
CN(C)[C@@H]1C(=O)C(C(N)=O)=C(O)[C@@]2(O)C(=O)C3=C(O)c4c(O)cccc4[C@@](C)(O)[C@H]3[C@H](O)[C@@H]12 | 7.08µM* | 28.2µM*! | u
Oc1ccc(Cl)cc1Cl | -10.0% | -5.2% | x
COc1cccc(CCNCc2c(F)cccc2F)c1 | x | 10µM* | x
O=c1[nH]c(=S)n(Cc2ccc(F)cc2)c(O)c1C=NCC1CCCO1 (stereo not given) | 28.2µM* | u | -10.0
CC(C)c1ccc(N2C(=O)NC(=O)/C(=C\c3cnc(-c4ccccc4)nc3)C2=O)cc1 | 25.1µM* | 7.08µM* | 5.7
CCC(C)C(=O)c1c(O)c(C)c2oc3c(C)c(O)c(C(=O)C(C)CC)c(O)c3c2c1O (stereo not given) | -5.6% | 0.3% | x
CCOC(=O)c1ncn2c1CN(C)C(=O)c1cc(F)ccc1-2 | -16.4% | -0.6% | -4.1
O=C(c1ccc2c(=O)n(Cc3ccc4c(c3)OCO4)c(=S)[nH]c2c1)N1CCC2(CC1)OCCO2 | 31.6µM* | u | -5.5
O=C1C2CCCN2C(c2cccnc2)N1c1ccc(Cl)c(Cl)c1 (stereo not given) | -7.2% | -3.5% | -2.3
Cc1cc(/C=C2/C(=O)NC(=O)N(Cc3ccco3)C2=O)c(C)n1-c1ccccc1 | u | 8.91µM* | x
N[C@H](Cc1c[nH]c2ccccc12)P(=O)(O)O | -6.0% | 12.3%[13.5 µM] | x
Cc1ccc(-n2c(-c3nn(C)c(C)c3Cl)n[nH]c2=S)cc1 | 28.2µM* | 31.6µM* | u
CC(C)CNCCc1ccccn1 | -3.1% | 15.8%[13.5 µM] | x
COC(=O)C12C/C=C\Cc3ccccc3[C@@H]1CNC2=O (stereo not given in full) | -7.8% | -7.1% | x
C=C(C=O)CC1CC(O)[C@]2(C)OC3CC4OC5C[C@]6(C)O[C@]7(C)CCC8OC9C[C@]%10(C)OC%11C(C)=CC(=O)OC%11CC%10OC9C[C@@H](C)C8OC7CC6O[C@]5(C)CC5OC5C4OC3CC2O1 (stereo not given in full) | x | 4.47µM* | x
Cn1cccc1/C=C1\C(=O)NC(=O)N(Cc2ccccc2Cl)C1=O | x | -0.7% | x
C[C@@H]1OC=C2[C@@H](O)[C@H]3O[C@H]3C(=O)[C@@]23[C@H]1[C@H]1C2=C([C@@H](O)[C@H]4O[C@@H]4C2=O)[C@@H]3O[C@@H]1C | x | 12.4%[13.5 µM] | x
C[C@@H]1CC[C@H]2[C@@H](C)C(=O)O[C@@H]3OC4(C)CC[C@@H]1[C@]32OO4 | -7.7% | 25.1µM* | x
Cc1nc2cc(C(=O)N3CCC4(CC3)OCCO4)ccc2n1-c1cccc(F)c1 | 2.82µM* | 25.1µM* | 0.7
O[C@@H]1CCCN2C[C@@H](O)[C@@H](O)C12 (stereo not given in full) | x | 10.0% | x
O=C(CSc1ncnc2c1nnn2-c1ccc(F)cc1)NCC1CCCO1 (stereo not given) | u | -0.9% | 3.4
Nc1ccc(C2(c3ccc(N)cc3)CCCCC2)cc1 | x | 14.1µM* | x
Cc1ccc(S(=O)(=O)NCCC(=O)Nc2ccc(Cl)cc2C(=O)c2ccccc2)cc1 | -10.2% | u | 9.3

High-throughput results as filed in PubChem.
